# In paper PMC4336329 (PLoS ONE, 2015):
# Among all 310,000 compounds or so, about 14,000 (4.5%) showed an effect of 50% or more. Effects have a minus sign here. This excerpt belongs to a sample that is enriched for strong results.
# Target: human ether-à-go-go-related gene (hERG) potassium channel (human, UniProt Q12809)
# Assay: primary screen, population patch clamp on CHO cells stably expressing hERG; higher = less effect of the substance
# 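Further: peak tail current of the secondary pulse compared with the same well before compound.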
# Sequence of human ether-à-go-go-related gene (hERG) potassium channel (Q12809 whole entry, looked up): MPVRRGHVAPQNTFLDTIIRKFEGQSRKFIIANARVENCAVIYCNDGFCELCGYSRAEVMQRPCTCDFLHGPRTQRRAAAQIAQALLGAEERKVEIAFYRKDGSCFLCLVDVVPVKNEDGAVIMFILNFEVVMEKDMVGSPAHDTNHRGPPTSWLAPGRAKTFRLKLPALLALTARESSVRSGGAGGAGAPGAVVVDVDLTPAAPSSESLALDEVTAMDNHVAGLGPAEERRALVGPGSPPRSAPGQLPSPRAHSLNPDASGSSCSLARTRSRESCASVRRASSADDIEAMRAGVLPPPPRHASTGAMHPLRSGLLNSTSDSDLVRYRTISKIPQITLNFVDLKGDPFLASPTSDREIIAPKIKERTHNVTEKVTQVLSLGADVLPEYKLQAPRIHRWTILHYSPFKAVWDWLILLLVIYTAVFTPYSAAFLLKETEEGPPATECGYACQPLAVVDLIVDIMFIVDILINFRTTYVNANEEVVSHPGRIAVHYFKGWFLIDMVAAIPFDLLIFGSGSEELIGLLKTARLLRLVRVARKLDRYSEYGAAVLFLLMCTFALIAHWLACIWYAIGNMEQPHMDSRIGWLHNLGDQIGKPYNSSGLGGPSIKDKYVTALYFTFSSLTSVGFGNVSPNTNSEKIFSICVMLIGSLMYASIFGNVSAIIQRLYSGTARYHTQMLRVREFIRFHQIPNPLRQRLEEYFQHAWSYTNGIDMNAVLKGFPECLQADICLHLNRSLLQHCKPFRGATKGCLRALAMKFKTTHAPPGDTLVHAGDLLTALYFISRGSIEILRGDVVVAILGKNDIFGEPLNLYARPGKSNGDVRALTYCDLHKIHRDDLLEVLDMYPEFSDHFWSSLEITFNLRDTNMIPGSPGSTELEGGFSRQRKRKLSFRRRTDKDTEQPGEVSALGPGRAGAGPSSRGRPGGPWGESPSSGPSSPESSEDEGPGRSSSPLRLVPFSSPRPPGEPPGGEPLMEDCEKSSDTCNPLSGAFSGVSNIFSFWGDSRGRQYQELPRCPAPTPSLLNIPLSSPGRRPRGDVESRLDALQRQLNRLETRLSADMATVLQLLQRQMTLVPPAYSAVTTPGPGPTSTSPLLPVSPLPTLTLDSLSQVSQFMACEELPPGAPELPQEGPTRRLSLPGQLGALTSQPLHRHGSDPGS
row,SMILES,"hERG current change (%, negative = inhibition) at 10uM"
1,CCC(Oc1cc(Cl)ccc1Cl)C(=O)N1CCC2(CC1)OCCO2 (centres unmarked),4.7%
2,CC(C)c1cc(CN2CCN(Cc3ccc(F)c(F)c3)C(CCO)C2)[nH]n1 (centres unmarked),-52.4%
3,O=C(c1ccc(Cn2cnnn2)cc1)N1CCCC(Nc2ccc(F)cc2)C1 (centres unmarked),-0.196%
4,CN(C)CCOCCOc1ccc(Cl)c2ccccc12.O=C(O)C(=O)O,-44.5%
5,COc1ccccc1NS(=O)(=O)c1ccc(Cl)cc1,-19.5%
6,CC(C)C(=O)NC(c1cccs1)c1cc([N+](=O)[O-])c2cccnc2c1O (centres unmarked),31.7%
7,O=C(COC(=O)/C=C/c1cccc(C(F)(F)F)c1)NCCN1C(=O)CSC1=O,-28.1%
8,CCCn1nnc(NC(=O)c2cccc(OCC(C)C)c2)n1,-3.93%
9,CCn1ccnc1CN1CCCC(CO)(Cc2cccc(OC)c2)C1 (centres unmarked),-17.7%
10,Oc1ccc(/C=N/N=C(c2ccccc2)c2ccccc2)c(O)c1O,8.49%
11,COc1ccccc1NC(=O)C(C)N1CCN(C/C=C/c2ccccc2)CC1 (centres unmarked),-74.5%
12,Cc1ccc(C)c(OCc2cc(C(=O)N3CCN(c4ccccc4)CC3)no2)c1,-31.4%
13,CN(c1ccc(C(=O)NCc2ccco2)cc1)S(C)(=O)=O,5.87%
14,CCOC(=O)C(C)/C(C)=N\Nc1ccc([N+](=O)[O-])cc1[N+](=O)[O-] (centres unmarked),-53.2%
15,CCc1ccc(CN2CCSCC2)cc1,7.39%
16,CCOC(=O)N1CCN(CC(=O)Nc2ccc(C)cc2)CC1,-63.2%
17,CCCCCn1c(CCCNC(=O)CC)nc2ccccc21,-65.9%
18,O=C(O)C1CCCCC1C(=O)NCCc1ccncc1 (centres unmarked),1.96%
19,Cc1ccccc1-c1nc(CN2CCC(C(=O)NCCN3CCOCC3)CC2)c(C)o1,-11.4%

row,SMILES,"hERG current change (%, negative = inhibition) at 10uM"
1,CC(C)CN(CC(C)C)C(=O)COc1ccccc1C(N)=O,7.55%
2,O=C(CSc1ccc2nnc(-c3ccccn3)n2n1)Nc1ccc2c(c1)OCO2,-33.7%
3,Cc1cc(OCCCN2CCN(Cc3ccccc3)CC2)ccc1[N+](=O)[O-].O=C(O)C(=O)O,-71.5%
4,O=C(NC1CCCCC1)N1CCN(c2ccccc2)CC1,-0.0694%
5,Cc1ccc(-c2csc3nc4c5ccccc5c(NCCCN(C)C)nn4c(=O)c23)cc1,-78%
6,O=C(c1ccc(Br)cc1)N1CCN(Cc2ccccc2)CC1,-52.2%
7,CC(C)CC(=O)N1CCN(Cc2ccc3c(c2)OCO3)CC1,0.479%
8,COCCNC(=O)C1CCN(Cc2cccc(OCc3ccccc3)c2)CC1,-12.2%
9,COc1nc(-c2ccccc2)c2c(c1C#N)CC(C)(C)OC2,-11.2%
10,CN(C1CCCCC1)S(=O)(=O)c1ccccc1,-7.01%
11,O=C(CO/N=C/c1c(Cl)cccc1Cl)NNC(=O)c1ccc(Cl)cc1,8.46%
12,COc1ccccc1/C=C/C(=O)NC1CC2CCC1C2 (centres unmarked),-3.53%
13,C#CC[N+]1(CC#Cc2ccc(C)cc2)CCCCC1.[Br-],4.84%
14,Cc1ccc(-c2cc[n+](Cc3ccccc3)cc2)cc1.[Cl-],-5.47%
15,O=C(CN1CCOCC1)Nc1scc(-c2ccccc2)c1C(=O)N1CCOCC1,-34.9%
16,CCCCc1ccc(NC(=O)CSc2nc(=O)n(CCN3CCOCC3)c3c2CCC3)cc1,-66.5%
17,O=C(CSc1ccc2nnc(-c3ccccn3)n2n1)NCC1CCCO1 (centres unmarked),-8.53%
18,CCOC(=O)C1(Cc2ccccc2Cl)CCN(C(=O)c2cnccn2)CC1,-20.2%
19,CCN(CC)CCCN=Cc1c(O)n(-c2c(C)cccc2C)c(=O)c2ccccc12,-34.2%

row,SMILES,"hERG current change (%, negative = inhibition) at 10uM"
1,O=C(/C=C/c1ccccc1)NCCN1CCOCC1,20.6%
2,CC1CCN(CCc2nc3cc(NC(=O)COc4ccccc4)ccc3n2C)CC1,-68.4%
3,NS(=O)(=O)c1ccc(CCNCC(=O)NC2CC2)cc1,-64.1%
4,COc1ccc(C(CCN2CCN(c3ccccc3)CC2)c2c(O)cc(OC)cc2OC)cc1 (centres unmarked),-30.5%
5,O=S(=O)(c1ccccc1)N1CCN=C1SCc1cccnc1,-12.1%
6,CC(C)c1csc(CN2CCN(Cc3ccc(F)c(F)c3)C(CCO)C2)n1 (centres unmarked),-19.3%
7,O=C(Nc1ccc(S(=O)(=O)N2CCOCC2)cc1)c1ccco1,-20.3%
8,CCOC(=O)c1cnc2c(OC)cccc2c1N1CCN(c2ccccc2OC)CC1,-45.4%
9,COc1cc(/C(C)=N/N2CCN(Cc3ccc(C)cc3)CC2)ccc1O,-44.3%
10,CCCC(=O)N1CCN(c2ccc(NC(=O)c3cc4ccccc4o3)cc2)CC1,-13.4%
11,CC(NC(=O)c1ccc(Cl)cc1)C1CC2CCC1C2 (centres unmarked),2.08%
12,CC(=O)c1ccc(C(=O)N2CCCC(N3CCN(c4ccc(F)cc4)CC3)C2)s1 (centres unmarked),-63.7%
13,O=C(COC(=O)c1ccc2ncsc2c1)NCc1ccc(Cl)cc1,-4.62%
14,COC(=O)c1ccc(C(=O)OC)c(NC(=S)N2CCN(C)CC2)c1,20.4%
15,Cc1cccn2c(=O)c3cc(C(=O)NCc4cccnc4)c(=N)n(CC4CCCO4)c3nc12 (centres unmarked),-75.6%
16,CCOC(=O)C1(CCOc2ccccc2)CCN(Cc2cnc(C)[nH]2)CC1,-48.3%
17,O=[N+]([O-])c1ccccc1/C=C/CN1CCCCC1,-6.44%
18,COc1nc(-c2ccc(Cl)cc2Cl)nc2ccccc12,6.59%
